From the supplement of paper PMC8728848
The full list was thinned out, with the strongest signals kept by preference.

How the values were obtained:
Experiment in all cases: glycan array binding signal (z-score within array); higher = stronger binding
Conditions in all cases: glycan notation: IUPAC condensed, linker removed
[1] = biological target: Neu5Gc(a2-3)Gal(b1-4)[Fuc(a1-3)]GlcNAc
Summary of the method: (§1)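 Glycan array binding is given as a within-array Z-score, which can be read as non-binding when negative. The arrays, 3228 of them, came from the Consortium for Functional Glycomics database and were retained only where the protein sequence was available. Z-scores were averaged across arrays of the same protein sequence at different concentrations or buffers and across linkers.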

[2] = biological target: Fuc(a1-2)Gal(b1-3)[Fuc(a1-4)]GlcNAc(b1-3)[Fuc(a1-3)[Gal(b1-4)]GlcNAc(b1-6)]Gal(b1-4)Glc
Summary of the method: as §1

[3] = biological target: Fuc(a1-2)Gal(b1-4)[Fuc(a1-3)]GlcNAc(b1-2)[Fuc(a1-2)Gal(b1-4)[Fuc(a1-3)]GlcNAc(b1-4)]Man(a1-3)[Fuc(a1-2)Gal(b1-4)[Fuc(a1-3)]GlcNAc(b1-2)Man(a1-6)]Man(b1-4)GlcNAc(b1-4)GlcNAc
Summary of the method: as §1

[4] = biological target: Fuc(a1-2)[Gal(a1-3)]Gal(b1-3)GlcNAc
Summary of the method: as §1

[5] = biological target: Fuc(a1-2)[Gal(a1-3)]Gal(b1-4)[Fuc(a1-3)]Glc
Summary of the method: as §1

[6] = biological target: Fuc(a1-2)[GalNAc(a1-3)]Gal(b1-3)GlcNAc(b1-2)Man(a1-3)[Fuc(a1-2)[GalNAc(a1-3)]Gal(b1-3)GlcNAc(b1-2)Man(a1-6)]Man(b1-4)GlcNAc(b1-4)GlcNAc
Summary of the method: as §1

[7] = biological target: Fuc(a1-2)[GalNAc(a1-3)]Gal(b1-4)GlcNAc(b1-3)GalNAc
Summary of the method: as §1

[8] = biological target: Fuc(a1-2)[GalNAc(a1-4)]Gal(b1-4)GlcNAc
Summary of the method: as §1

[9] = biological target: Gal(b1-3)GalNAc(b1-4)[Neu5Ac(a2-3)]Gal(b1-4)Glc
Summary of the method: as §1

[10] = biological target: Gal(b1-3)GlcNAc(b1-2)Man(a1-3)[Gal(b1-3)GlcNAc(b1-2)Man(a1-6)]Man(b1-4)GlcNAc(b1-4)[Fuc(a1-6)]GlcNAc
Summary of the method: as §1

[11] = biological target: Gal(b1-3)GlcNAc(b1-2)Man(a1-3)[GlcNAc(b1-4)][Gal(b1-3)GlcNAc(b1-2)Man(a1-6)]Man(b1-4)GlcNAc(b1-4)GlcNAc
Summary of the method: as §1

[12] = biological target: Gal(b1-4)Glc6S
Summary of the method: as §1

[13] = biological target: Gal(b1-4)GlcNAc(b1-2)Man(a1-3)[Gal(b1-4)GlcNAc(b1-2)Man(a1-6)]Man(b1-4)GlcNAc(b1-4)[Fuc(a1-6)]GlcNAc
Summary of the method: as §1

[14] = biological target: Gal(b1-4)GlcNAc(b1-2)Man(a1-3)[Gal(b1-4)GlcNAc(b1-2)Man(a1-6)][Gal(b1-4)GlcNAc(b1-4)]Man(b1-4)GlcNAc(b1-4)[Fuc(a1-6)]GlcNAc
Summary of the method: as §1

[15] = biological target: Gal(b1-4)GlcNAc(b1-3)Gal(b1-3)GalNAc
Summary of the method: as §1

[16] = biological target: Gal(b1-4)GlcNAc(b1-3)Gal(b1-4)GlcNAc(b1-2)Man(a1-3)[Gal(b1-4)GlcNAc(b1-3)Gal(b1-4)GlcNAc(b1-2)Man(a1-6)]Man(b1-4)GlcNAc(b1-4)[Fuc(a1-6)]GlcNAc
Summary of the method: as §1

[17] = biological target: Gal(b1-4)GlcNAc(b1-3)Gal(b1-4)GlcNAc(b1-3)Gal(b1-4)GlcNAc(b1-2)Man(a1-3)[Gal(b1-4)GlcNAc(b1-3)Gal(b1-4)GlcNAc(b1-3)Gal(b1-4)GlcNAc(b1-2)Man(a1-6)]Man(b1-4)GlcNAc(b1-4)[Fuc(a1-6)]GlcNAc
Summary of the method: as §1

[18] = biological target: Gal(b1-4)GlcNAc(b1-3)Gal(b1-4)GlcNAc(b1-3)Gal(b1-4)GlcNAc(b1-3)Gal(b1-4)GlcNAc(b1-2)Man(a1-3)[Gal(b1-4)GlcNAc(b1-3)Gal(b1-4)GlcNAc(b1-3)Gal(b1-4)GlcNAc(b1-3)Gal(b1-4)GlcNAc(b1-2)Man(a1-6)]Man(b1-4)GlcNAc(b1-4)[Fuc(a1-6)]GlcNAc
Summary of the method: as §1

[19] = biological target: Gal(b1-4)GlcNAc(b1-3)Gal(b1-4)GlcNAc(b1-3)Gal(b1-4)GlcNAc(b1-3)Gal(b1-4)GlcNAc(b1-3)Gal(b1-4)GlcNAc(b1-2)Man(a1-3)[Gal(b1-4)GlcNAc(b1-3)Gal(b1-4)GlcNAc(b1-3)Gal(b1-4)GlcNAc(b1-3)Gal(b1-4)GlcNAc(b1-3)Gal(b1-4)GlcNAc(b1-2)Man(a1-6)]Man(b1-4)GlcNAc(b1-4)[Fuc(a1-6)]GlcNAc
Summary of the method: as §1

[20] = biological target: Gal(b1-4)GlcNAc(b1-3)Gal(b1-4)GlcNAc(b1-6)[Gal(b1-3)]GalNAc
Summary of the method: as §1

[21] = biological target: Gal3S(b1-4)GlcNAc
Summary of the method: as §1

[22] = biological target: Gal6S(b1-3)GlcNAc6S
Summary of the method: as §1

[23] = biological target: GalNAc(b1-3)Gal(a1-6)Gal(b1-4)Glc
Summary of the method: as §1

[24] = biological target: GalNAc(b1-4)Gal(b1-4)Glc
Summary of the method: as §1

[25] = biological target: GalNAc(b1-6)GalNAc
Summary of the method: as §1

[26] = biological target: GlcA(b1-6)Gal
Summary of the method: as §1

[27] = biological target: GlcNAc(a1-4)Gal(b1-4)GlcNAc(b1-3)Gal(b1-4)[Fuc(a1-3)]GlcNAc(b1-3)Gal(b1-4)[Fuc(a1-3)]GlcNAc
Summary of the method: as §1

[28] = biological target: GlcNAc(b1-2)[GlcNAc(b1-4)]Man(a1-3)[GlcNAc(b1-2)Man(a1-6)]Man(b1-4)GlcNAc(b1-4)GlcNAc
Summary of the method: as §1

[29] = biological target: GlcNAc(b1-2)[GlcNAc(b1-6)]Man(a1-6)[GlcNAc(b1-2)Man(a1-3)]Man(b1-4)GlcNAc(b1-4)[Fuc(a1-6)]GlcNAc
Summary of the method: as §1

[30] = biological target: GlcNAc(b1-3)Fuc
Summary of the method: as §1

[31] = biological target: GlcNAc(b1-3)Gal(b1-4)Glc
Summary of the method: as §1

[32] = biological target: GlcNAc(b1-3)Gal(b1-4)GlcNAc(b1-2)Man(a1-3)[GlcNAc(b1-3)Gal(b1-4)GlcNAc(b1-2)Man(a1-6)]Man(b1-4)GlcNAc(b1-4)[Fuc(a1-6)]GlcNAc
Summary of the method: as §1

[33] = biological target: GlcNAc(b1-3)Gal(b1-4)GlcNAc(b1-3)Gal(b1-4)GlcNAc(b1-2)Man(a1-3)[GlcNAc(b1-3)Gal(b1-4)GlcNAc(b1-3)Gal(b1-4)GlcNAc(b1-2)Man(a1-6)]Man(b1-4)GlcNAc(b1-4)[Fuc(a1-6)]GlcNAc
Summary of the method: as §1

[34] = biological target: GlcNAc(b1-3)Gal(b1-4)GlcNAc(b1-3)Gal(b1-4)GlcNAc(b1-3)Gal(b1-4)GlcNAc(b1-2)Man(a1-3)[GlcNAc(b1-3)Gal(b1-4)GlcNAc(b1-3)Gal(b1-4)GlcNAc(b1-3)Gal(b1-4)GlcNAc(b1-2)Man(a1-6)]Man(b1-4)GlcNAc(b1-4)[Fuc(a1-6)]GlcNAc
Summary of the method: as §1

[35] = biological target: GlcNAc(b1-3)Gal(b1-4)GlcNAc(b1-3)Gal(b1-4)GlcNAc(b1-3)Gal(b1-4)GlcNAc(b1-2)[GlcNAc(b1-3)Gal(b1-4)GlcNAc(b1-3)Gal(b1-4)GlcNAc(b1-3)Gal(b1-4)GlcNAc(b1-6)]Man(a1-6)[GlcNAc(b1-3)Gal(b1-4)GlcNAc(b1-3)Gal(b1-4)GlcNAc(b1-3)Gal(b1-4)GlcNAc(b1-2)Man(a1-3)]Man(b1-4)GlcNAc(b1-4)[Fuc(a1-6)]GlcNAc
Summary of the method: as §1

[36] = biological target: GlcNAc(b1-3)Gal(b1-4)GlcNAc(b1-6)[Gal(b1-3)]GalNAc
Summary of the method: as §1

[37] = biological target: GlcNAc(b1-4)GlcNAc(b1-4)GlcNAc(b1-4)GlcNAc(b1-4)GlcNAc(b1-4)GlcNAc
Summary of the method: as §1

[38] = biological target: GlcNAc(b1-4)[GlcNAc(b1-6)]GalNAc
Summary of the method: as §1

[39] = biological target: Man(a1-2)Man(a1-2)Man(a1-6)[Man(a1-3)]Man
Summary of the method: as §1

[40] = biological target: Man(a1-3)[Man(a1-6)]Man(b1-4)GlcNAc(b1-4)[Fuc(a1-6)]GlcNAc
Summary of the method: as §1

[41] = biological target: Man(a1-6)Man
Summary of the method: as §1

[42] = biological target: Neu5Ac(a2-3)Gal(b1-3)GlcNAc(b1-3)Gal(b1-3)GlcNAc
Summary of the method: as §1

[43] = biological target: Neu5Ac(a2-3)GalNAc
Summary of the method: as §1

[44] = biological target: Neu5Ac(a2-6)Gal(b1-4)GlcNAc(b1-2)Man(a1-3)Man(b1-4)GlcNAc(b1-4)GlcNAc
Summary of the method: as §1

[45] = biological target: Neu5Ac(a2-6)Gal(b1-4)GlcNAc(b1-2)Man(a1-3)[Man(a1-6)]Man(b1-4)GlcNAc(b1-4)GlcNAc
Summary of the method: as §1

[46] = biological target: Neu5Ac(a2-6)Gal(b1-4)GlcNAc(b1-2)Man(a1-3)[Neu5Ac(a2-6)Gal(b1-4)GlcNAc(b1-2)Man(a1-6)]Man(b1-4)GlcNAc(b1-4)[Fuc(a1-6)]GlcNAc
Summary of the method: as §1

[47] = biological target: Neu5Ac(a2-6)Gal(b1-4)GlcNAc(b1-3)Gal(b1-4)GlcNAc(b1-6)[Gal(b1-3)]GalNAc
Summary of the method: as §1

B1: ZG-16 (Homo sapiens), O60844 (protein)
chain: IQARSSSYSGEYGSGGGKRFSHSGNQLDGPITALRVRVNTYYIVGLQVRYGKVWSDYVGGRNGDLEEIFLHPGESVIQVSGKYKWYLKKLVFVTDKGRYLSFGKDSGTSFNAVPLHPNTVLRFISGRSGSLIDAIGLHWDVYPTSCSRCSRGSDDDDKAEPRGPTIKPCPPCKCPAPNLLGGPSVFIFPPKIKDVLMISLSPIVTCVVVDVSEDDPDVQISWFVNNVEVHTAQTQTHREDYNSTLRVVSALPIQHQDWMSGKEFKCKVNNKDLPAPIERTISKPKGSVRAPQVYVLPPPEEEMTKKQVTLTCMVTDFMPEDIYVEWTNNGKTELNYKNTEPVLDSDGSYFMYSKLRVEKKNWVERNSYSCSVVHEGLHNHHTTKSFSRTPGKRTYHHHHHHARKLTR
glycan array binding signal (z-score) [1]: -0.11

B2: HML-Native (Hypnea musciformis), P84871 (protein)
chain: QKFCTLDIAPVCCQIVIGGGMYTAGNACMCEGFVSGVGRCENPKECPCTREAQIPSCCSSRWGLVSVTGKCACDCLGGTVAFPEPCPSPY
glycan array binding signal (z-score) [2]: -0.188 | glycan array binding signal (z-score) [3]: -0.059 | glycan array binding signal (z-score) [4]: -0.211 | glycan array binding signal (z-score) [5]: -0.283 | glycan array binding signal (z-score) [6]: -0.093 | glycan array binding signal (z-score) [7]: -0.302 | glycan array binding signal (z-score) [8]: -0.162 | glycan array binding signal (z-score) [9]: -0.318 | glycan array binding signal (z-score) [10]: 5.16 | glycan array binding signal (z-score) [11]: -0.276 | glycan array binding signal (z-score) [12]: -0.313 | glycan array binding signal (z-score) [13]: 5.65 | glycan array binding signal (z-score) [14]: 1.48 | glycan array binding signal (z-score) [15]: -0.238 | glycan array binding signal (z-score) [16]: 5.52 | glycan array binding signal (z-score) [17]: 4.93 | glycan array binding signal (z-score) [18]: 4.9 | glycan array binding signal (z-score) [19]: 4.8 | glycan array binding signal (z-score) [20]: -0.192 | glycan array binding signal (z-score) [21]: -0.233 | glycan array binding signal (z-score) [22]: -0.323 | glycan array binding signal (z-score) [23]: -0.345 | glycan array binding signal (z-score) [24]: -0.252 | glycan array binding signal (z-score) [25]: -0.284 | glycan array binding signal (z-score) [26]: -0.241 | glycan array binding signal (z-score) [27]: 0.641 | glycan array binding signal (z-score) [28]: -0.307 | glycan array binding signal (z-score) [29]: 4.99 | glycan array binding signal (z-score) [30]: -0.11 | glycan array binding signal (z-score) [31]: -0.205 | glycan array binding signal (z-score) [32]: 5.62 | glycan array binding signal (z-score) [33]: 5.5 | glycan array binding signal (z-score) [34]: 5.16 | glycan array binding signal (z-score) [35]: 1.38 | glycan array binding signal (z-score) [36]: -0.272 | glycan array binding signal (z-score) [37]: -0.197 | glycan array binding signal (z-score) [38]: -0.239 | glycan array binding signal (z-score) [39]: -0.005 | glycan array binding signal (z-score) [40]: 5.72 | glycan array binding signal (z-score) [41]: -0.3 | glycan array binding signal (z-score) [42]: -0.295 | glycan array binding signal (z-score) [43]: -0.258 | glycan array binding signal (z-score) [44]: -0.157 | glycan array binding signal (z-score) [45]: -0.166 | glycan array binding signal (z-score) [46]: 5.65 | glycan array binding signal (z-score) [47]: -0.205
